HCV NS3h FP: blocks HCV NS3 helicase binding to DNA; inhibition, % at 100 µM; 16,000 compounds, 1.6% hits; AID 687043; NS3h Cy5-dT15 DNA binding, fluorescence polarization;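 active means inhibition above the average over every tested compound plus 3 SD, cut at about 40% in these data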
Cy5 interf NS3h: counter-screen for HCV NS3 helicase inhibitors: fluorescence interference; Cy5-dT15 DNA with NS3h; actives lie on both sides; signal over control mean, under 1 quenches; fluorescence interference ratio at 100 µM; 16,000 compounds, 6% hits; AID 720488;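 active means compound fluorescence over control fluorescence at most 0.8, a quencher, or at least a set upper limit, an enhancer; inactive means ratio between 0.8 and the set upper limit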
NS3h confirm: confirmation of hepatitis C virus NS3 helicase inhibitors | shares compounds with HCV NS3h FP | NS3h binding to Cy5-dT15 DNA, fluorescence polarization | inhibition, % at 100 µM | 240 compounds, 20% hits;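 active means percent inhibition of 50% or more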
SSB-DNA FP CB: counter-screen for HCV NS3 helicase inhibitors: E. coli SSB binding. 240 compounds, 40% hits. inhibition, % at 100 µM. E. coli SSB binding Cy5-dT15, fluorescence polarization. shares compounds with HCV NS3h FP. AID 720486;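 active means inhibition of at least 50%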;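 further: displacers lower Cy5 polarization so higher inhibition means more SSB displaced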
Target sequence (P0AGE0 whole entry, looked up): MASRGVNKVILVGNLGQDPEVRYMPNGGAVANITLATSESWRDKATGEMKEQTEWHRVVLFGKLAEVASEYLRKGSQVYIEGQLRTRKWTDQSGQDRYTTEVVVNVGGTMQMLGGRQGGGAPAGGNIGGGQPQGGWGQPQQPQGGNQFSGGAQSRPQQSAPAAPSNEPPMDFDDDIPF
Cy5 SSB fluor CB: Cy5 fluorescence interference in NS3h counter-screen; shares compounds with HCV NS3h FP; Cy5-dT15/E. coli SSB fluorescence interference; actives lie on both sides; fluorescence interference ratio at 100 µM; 240 compounds, 8% hits;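 active means fluorescence interference ratio at or above 1.2, signal boosting, or at or below 0.8, signal quenching; inactive means ratio between 0.8 and 1.2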;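 further: ratio of compound well signal to mean negative control signal so 1 means no effect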
Cy5 interf conf: confirmation counter-screen for HCV NS3 helicase inhibitors: fluorescence interference. shares compounds with HCV NS3h FP. Cy5-dT15 DNA/NS3h fluorescence interference counterscreen. fluorescence interference ratio at 100 µM, hits read low. 240 compounds, 44% hits. AID 720489;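 active means fluorescence interference ratio at or below 0.8 quencher or at or above a set limitenhancer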;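 further: ratio of compound fluorescence to mean of negative controls so 1 means no interference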
* hit, by the source's call; / = no result shown. Hits are enriched below; roughly 7.6% of the tested compounds scored in any of these assays.

SMILES	HCV NS3h FP	Cy5 interf NS3h	NS3h confirm	SSB-DNA FP CB	Cy5 SSB fluor CB	Cy5 interf conf
O=C(COc1ccccc1)Nc1ccc([N+](=O)[O-])cc1	5	1.1	/	/	/	/
O=C1NN(c2ccc(F)cc2)C(=O)/C1=C\c1ccc(-c2cccc(C(=O)O)c2)o1	15	0.82	/	/	/	/
COc1ccc(N2C(=O)/C(=C3/C(=O)N(Cc4ccccc4F)c4ccccc43)SC2=S)cc1	7	1.2*	/	/	/	/
O=C(CCNS(=O)(=O)c1ccccc1[N+](=O)[O-])Nc1ccc(I)cc1	19	0.89	/	/	/	/
C=CCc1cccc2cc(C(=O)Nc3cccc4c3C(=O)c3ccccc3C4=O)c(=O)oc12	58*	0.94	-1	-3	1	1
O=C1S/C(=C\c2ccc(Br)o2)C(=O)N1c1ccc(Cl)cc1	4	0.91	/	/	/	/
Cc1ccc(/C=c2/sc3nc(-c4ccccc4)nn3c2=O)cc1	14	1.2	/	/	/	/
NC(=O)C1=CN(Cc2ccccc2)C=CC1	6	0.98	/	/	/	/
COc1ccccc1N(CC(=O)Nc1ccccc1Cl)S(=O)(=O)c1ccccc1	17	1	/	/	/	/
Cc1ccc(S(=O)(=O)N=C(Nc2cccc(O)c2)c2ccccc2)cc1	14	0.93	/	/	/	/
Cc1ccc(N2C(=O)CC(NCCc3ccccc3Cl)C2=O)cc1 (configuration not stated)	5	1.1	/	/	/	/
CCOc1ccc(/C=N\N=C2\C(=O)Nc3ccccc32)cc1	-10	0.96	/	/	/	/
CCOc1cc(C=C2C(=O)NC(=S)NC2=O)cc(Br)c1OCCOc1ccccc1C	13	0.95	/	/	/	/
Cc1ccc(/C=C2/SC(=S)NC2=O)s1	13	0.79*	/	/	/	/
CCOc1ccc(C(=O)Nc2cc(OC)ccc2OC)cc1[N+](=O)[O-]	89*	1.1	16	13	0.93	0.94
COc1cccc(OCCOc2cccc(/C=C3/SC(=S)NC3=O)c2)c1	20	0.92	/	/	/	/
CCCC1C(c2ccccc2)NC(c2ccccc2)C(C)C1(O)CCC (configuration not stated)	16	1	/	/	/	/
CCN(CC)c1ccc(NC(=O)c2cccc(Cl)c2Cl)cc1	7	1.1	/	/	/	/
Cc1cc(C)c([N+](=O)[O-])cc1-c1ccc(/C=c2\sc3nc4ccccc4n3c2=O)o1	121*	1.6*	14	32	0.93	0.83
O=C(O)CN1C(=O)/C(=C\c2cccc([N+](=O)[O-])c2O)SC1=S	44*	1.1	11	30	0.89	0.73*
COc1ccccc1N1CCN(C(=O)c2nn3c(c2Cl)NC(c2ccc(Br)cc2)CC3C(F)(F)F)CC1 (configuration not stated)	15	0.96	/	/	/	/
Cc1cc(C)cc(N2C(=O)NC(=O)/C(=C\c3ccc(I)o3)C2=O)c1	46*	1.1	39	92*	1	1
CCOC(=O)c1ccc(N2NC(=O)/C(=C/c3ccc(O)c(OCC)c3)C2=O)cc1	2	0.73*	/	/	/	/
Cc1ccc([N+](=O)[O-])cc1N1C(=O)C=CC1=O	87*	1.1	44	-3	0.94	0.76*
CCc1ccc(NC(=O)c2ccc(C)c([N+](=O)[O-])c2)cc1	-5	1	/	/	/	/
SMILES	HCV NS3h FP	Cy5 interf NS3h	NS3h confirm	SSB-DNA FP CB	Cy5 SSB fluor CB	Cy5 interf conf
O=C1C=CC(=O)N1c1cccc(Cl)c1	55*	1	48	9	0.97	0.89
O=C1C(Nc2ccccc2)=CC(c2ccccc2Cl)N1c1ccccc1 (configuration not stated)	9	1	/	/	/	/
COC(=O)c1cc(C(=O)Nc2ccccc2C(N)=O)cc([N+](=O)[O-])c1	6	0.96	/	/	/	/
Cc1ccc(C)n1-c1cc(C(=O)O)ccc1O	96*	1.4*	85*	104*	0.94	1
O=C(O)CC(C(=O)O)c1c[nH]c2ccccc12 (configuration not stated)	-5	1.1	/	/	/	/
CCOc1ccc(C(=O)Nc2ccc(-c3cc4ccccc4oc3=O)c(C)c2)cc1Cl	-2	0.96	/	/	/	/
O=C(Nc1ccc(F)c([N+](=O)[O-])c1)c1ccc2ccccc2c1	39	0.73*	40	50*	0.7*	0.78*
Cc1ccc(C(=O)Nc2ccccc2C(=O)NC(Cc2c[nH]c3ccccc23)C(=O)O)cc1 (configuration not stated)	17	0.98	/	/	/	/
C/C(=C\C(=O)c1ccc(C)cc1)Nc1ccc(I)cc1	3	1	/	/	/	/
COc1ccc(CNC(=O)CSc2nc3ccccc3s2)cc1	7	0.98	/	/	/	/
COc1cc(NC(=O)c2ccc([N+](=O)[O-])cc2)ccc1NC(=O)c1ccco1	1	0.94	/	/	/	/
CCn1c(C)[n+](CC)c2ccc(S(=O)(=O)N3CCCCC3)cc21	-3	0.94	/	/	/	/
Cc1ccc(S(=O)(=O)N2CCN(Cc3ccccc3)CC2)cc1[N+](=O)[O-]	2	0.98	/	/	/	/
O=[N+]([O-])c1cccc(S(=O)(=O)Nc2ccccc2CO)c1	5	1.1	/	/	/	/
C=CCN1C(=O)NC(=O)/C(=C/C=C/c2ccco2)C1=O	78*	1.3*	46	41	1.1	0.76*
CCOC(=O)C(C(=O)OCC)=C1Sc2ccccc2N1C	2	0.94	/	/	/	/
Cc1ccccc1/C=N\N=C1\NC(=O)C(Cc2cccc([N+](=O)[O-])c2)S1 (configuration not stated)	15	1.3*	/	/	/	/
COc1ccc(N(CC(=O)Nc2cc(OC)ccc2OC)S(=O)(=O)c2ccc(OC)c(OC)c2)cc1	11	1.1	/	/	/	/
Cc1ccc2c(c1)C1C=CCC1C(C(=O)O)N2 (configuration not stated)	94*	1.2*	75*	106*	1.4*	0.92
COc1ccc(C)cc1NC(=O)Cc1ccccc1[N+](=O)[O-]	12	1.1	/	/	/	/
COc1cc(N2C(=O)NC(=O)/C(=C\c3cc(I)c(O)c(OC)c3)C2=O)c(OC)cc1Cl	9	0.84	/	/	/	/
O=C1C=CC(=O)N1c1ccc(Br)cc1[N+](=O)[O-]	79*	0.95	70*	8	0.94	0.92
Cc1ccc(N2C(=O)NC(=O)/C(=C\c3ccc(Cl)cc3)C2=O)cc1	14	1	/	/	/	/
CCOc1ccc(NC(=O)c2ccc(Cl)c([N+](=O)[O-])c2)cc1	17	0.73*	/	/	/	/
CCc1c(C#N)c(N)nc(SCC(=O)c2cc3ccccc3oc2=O)c1C#N	30	1.1	-4	3	1	0.76*
CC(C(=O)NCc1ccco1)N1C(=O)c2ccccc2C1=O (configuration not stated)	4	1.1	/	/	/	/
CS(=O)(=O)c1ccc2nc(NC(=O)c3ccccc3)sc2c1	13	1.1	/	/	/	/

Bioassay records: PubChem, Milwaukee Institute for Drug Discovery
